Among all 5,500 compounds or so, about 2,000 (36%) were called active. About 18% were inconclusive and are not listed. No stated cut-off is given here; in the data, active means normalized growth mostly below about 0.91 (no sharp cut-off); inconclusive means no clear call, values can overlap the other calls; inactive means mostly above about 0.92. The list shows a part of the results.
Experiment: chemical genetic growth profiling, strain panel (AID 1159580);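 further: tested at 20 µM; growth read once vehicle control cultures reached saturation at 30 °C; 1 = growth at the plate median or of vehicle wells; lower values mean less growth of the strain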
Conditions: S. cerevisiae deletion strains, growth OD

Measured: normalized growth

CCOP(=S)(OCC)Oc1nc(Cl)c(Cl)cc1Cl
inactive: locus YAL013W, strain DEP1, hits give low values 1.01 | locus YAL021C, strain ccr4, hits give low values 0.974 | locus YAL026C, strain drs2, hits give low values 0.941 | locus YAL030W, strain snc1, hits give low values 0.951 | locus YBL061C, strain skt5, hits give low values 0.964 | locus YBR021W, strain FUR4, hits give low values 1.01 | locus YBR023C, strain chs3, hits give low values 0.963 | locus YBR171W, strain sec66, hits give low values 0.95 | locus YBR229C, strain ROT2, hits give low values 0.997 | locus YBR231C, strain swc5, hits give low values 0.963 | locus YBR279W, strain paf1, hits give low values 0.98 | locus YCL011C, strain gbp2, hits give low values 0.938 | locus YCL016C, strain dcc1, hits give low values 0.981 | locus YCL029C, strain bik1, hits give low values 0.99 | locus YCL069W, strain vba3, hits give low values 0.972 | locus YCR088W, strain abp1, hits give low values 0.951 | locus YDL005C, strain med2, hits give low values 0.968 | locus YDL035C, strain GPR1, hits give low values 1.03 | locus YDL040C, strain nat1, hits give low values 0.955 | locus YDL074C, strain BRE1, hits give low values 0.985 | locus YDL101C, strain DUN1, hits give low values 1.01 | locus YDL134C, strain PPH21, hits give low values 0.988 | locus YDL185W, strain tfp1, hits give low values 0.994 | locus YDL192W, strain arf1, hits give low values 0.989 | locus YDR001C, strain nth1, hits give low values 0.948 | locus YDR069C, strain doa4, hits give low values 0.949 | locus YDR101C, strain arx1, hits give low values 0.981 | locus YDR150W, strain NUM1, hits give low values 1.01 | locus YDR159W, strain sac3, hits give low values 0.952 | locus YDR162C, strain NBP2, hits give low values 1.01 | locus YDR195W, strain ref2 1.03 | locus YDR297W, strain sur2, hits give low values 0.957 | locus YDR318W, strain mcm21, hits give low values 0.981 | locus YDR334W, strain swr1, hits give low values 0.947 | locus YDR335W, strain msn5, hits give low values 0.973 | locus YDR388W, hits give low values 0.986 | locus YDR502C, strain sam2, hits give low values 0.988 | locus YEL003W, strain gim4, hits give low values 0.964 | locus YEL037C, strain rad23, hits give low values 0.959 | locus YEL061C, strain CIN8 (second series), hits give low values 0.957 | locus YEL061C, strain CIN8, hits give low values 1 | locus YER015W, strain faa2, hits give low values 0.964 | locus YER016W, strain bim1, hits give low values 0.973 | locus YER110C, hits give low values 0.993 | locus YER111C, strain swi4, hits give low values 0.958 | locus YER155C, strain BEM2, hits give low values 1 | locus YER167W, strain BCK2, hits give low values 1.01 | locus YFR010W, strain ubp6, hits give low values 0.961 | locus YGL078C, strain dbp3, hits give low values 0.98 | locus YGL086W, strain mad1, hits give low values 0.987 | locus YGL167C, strain pmr1, hits give low values 0.947 | locus YGL173C, strain kem1, hits give low values 0.977 | locus YGL227W, strain vid30, hits give low values 0.935 | locus YGL240W, strain doc1, hits give low values 0.949 | locus YGL248W, strain PDE1, hits give low values 1.01 | locus YGL253W, strain hxk2, hits give low values 0.948 | locus YGR078C, strain PAC10, hits give low values 0.987 | locus YGR135W, strain pre9, hits give low values 0.986 | locus YGR229C, strain SMI1, hits give low values 0.98 | locus YGR252W, strain gcn5, hits give low values 0.976 | locus YHR013C, strain ard1, hits give low values 1.07 | locus YHR027C, strain rpn1, hits give low values 0.966 | locus YHR030C, strain SLT2, hits give low values 1.01 | locus YHR079C, strain IRE1 (second series), hits give low values 0.991 | locus YHR094C, strain hxt1, hits give low values 0.983 | locus YHR129C, strain ARP1, hits give low values 0.995 | locus YHR200W, strain rpn10, hits give low values 0.986 | locus YIL066C, strain RNR3, hits give low values 0.991 | locus YIL073C, strain SPO22, hits give low values 0.961 | locus YIL125W, strain kgd1, hits give low values 0.981 | locus YIR030C, strain dcg1, hits give low values 0.991 | locus YJL092W, strain hpr5, hits give low values 0.959 | locus YJL095W, strain BCK1 (second series), hits give low values 0.949 | locus YJL095W, strain BCK1, hits give low values 0.973 | locus YJL115W, strain asf1, hits give low values 0.971 | locus YJL129C, strain trk1, hits give low values 0.921 | locus YJL134W, strain LCB3, hits give low values 1.01 | locus YJL154C, strain vps35, hits give low values 0.937 | locus YJL166W, strain qcr8, hits give low values 0.961 | locus YJL168C, strain set2, hits give low values 0.988 | locus YJL187C, strain SWE1 (second series), hits give low values 0.996 | locus YJR043C, strain POL32, hits give low values 1.02
active: locus YBR009C, strain hhf1, hits give low values 0.873 | locus YDR137W, strain rgp1, hits give low values 0.832 | locus YDR392W, strain spt3, hits give low values 0.615 | locus YER155C, strain BEM2 (second series), hits give low values 0.748 | locus YHR142W, strain chs7, hits give low values 0.847 | locus YJL164C, strain tpk1, hits give low values 0.914
